Measured values: PubChem BioAssay AID1490 (National Center for Advancing Translational Sciences (NCATS), 2009)
Several values for one entry are separate records, joined by “and”; a condition that tells them apart may be missing. Equal entries are not always repeated. Hit rate of the full screen: of about 310,000 compounds, about 11,000 (3.5%) were called active. Not shown: some 4% with an inconclusive outcome. The entries come from a sample that favours actives as a whole. Where a structure was tested more than once in an assay, its records may differ in their call. Unmarked numbers belong to inactive results. Calls come from the whole dose curve; as a rule, active = well fitted inhibition curve with a large enough effect; inconclusive = small, poorly fitted or top-dose-only effect, or another doubt; inactive = no such curve, though single readings can be large or run the other way.

Molecular target: 4'-phosphopantetheinyl transferase ffp (Bacillus subtilis) (UniProt Q9F4F7)
Assay: qHTS Assay for Inhibitors of Bacillus subtilis Sfp phosphopantetheinyl transferase (PPTase);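 note: the enzyme is Sfp with the accession as filed and its product quenches rhodamine fluorescence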;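 for largest response in the series, negative = inhibition: 0% = enzyme reaction without inhibitor and -100% = no enzyme wells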
Settings: Biochemical Sfp PPTase activity
Source text: Assay Submitter: Michael Burkart, University of California, San Diego
Screening Center PI: Austin, C.P.
Screening Center: NIH Chemical Genomics Center [NCGC]
The covalent attachment of a phosphopantetheinyl (4'-PP) arm to a variety of synthases and other proteins is a key posttranslational protein modification. The 4'-PP is installed on the proteins post-translationally from coenzyme A (CoA) on a conserved serine residue by action of phosphopantetheinyl transferase (PPTase) enzymes. Phosphopantetheinylation is essential for synthase activity, and removal of the PPTase gene precludes natural product synthesis in microorganisms, or in the case of fatty acid biosynthesis, renders the organism unviable. PPTase enzymes belong to a distinct structural superfamily. Within bacteria, these enzymes are grouped into two classes based upon primary structure, the AcpS-Type and Sfp-Type PPTases.
Sfp-type PPTases, corresponding to an activator of surfactin production in Bacillus subtilis, are responsible for modifying type I polyketide and nonribosomal peptide synthases of prokaryotes. Sfp-type PPTases are responsible for the activation of a variety of pathogen-associated virulence factors. Among these compounds are toxins such as mycolactone from Mycobacterium ulcerans, siderophores such as vibriobactin from Vibrio cholerae or mycobactin from Mycobacterium tuberculosis, as well as the mycolic acids which form the waxy cell wall of Mycobacteria. The biosyntheses of these natural products are considered attractive targets for drug design.
In search of small molecule Sfp-PPTase inhibitors, a fluorescence quenching assay was developed for detection of Bacillus subtilis Sfp-PPTase enzymatic activity in a miniaturized high-throughput format. The consensus ybbr acceptor peptide […] was N-terminally labeled with Black Hole Quencher-2 (BHQ-2) and used in combination with rhodamine-labeled coenzyme A as a co-substrate.
Inhibition of Sfp-PPTase was detected by recording the fluorescence intensity change over a 30-minute reaction period at a 525 nm excitation and 598 nm emission. Reagents were supplied by Michael Burkart and Timothy Foley, University of California at San Diego.
This BioAssay deposition is for validation of the developed Sfp-PPtase assay.
Assay Buffer: 50 mM Hepes-Na pH 7.6, 10 mM MgCl2, 0.01% Nonidet P-40, and 0.01% BSA.
3 uL of Sfp-PPTase enzyme (final concentration 15 nM) and 1 uL of substrate mixture (final concentration for rhodamine-CoA and BHQ-2-YbbR 5 uM and 12.5 uM, respectively) dispensed in columns 1, 2, 5 - 48. Columns 1 and 2 used to generate neutral control (uninhibited reaction)
Three uL of reagents, consisting of buffer (in columns 3 and 4 as negative control) and Sfp-PPTase (in columns 1, 2, 5 - 48) were dispensed into 1,536-well Greiner black solid bottom plate. Compounds (23 nL) were transferred via Kalypsys pintool equipped with 1,536-pin array. The plate was incubated for 15 min at room temperature, followed by the addition of 1 uL substrate to start the reaction. The plate was then centrifuged at 1000 rpm for 15 seconds, and the fluorescence intensity recorded on a ViewLux High-throughput CCD imager (Perkin-Elmer) using standard BODIPY optics (525 nm excitation and 598 nm emission). The plate was then incubated for 30 minutes, and a second read on the ViewLux was performed. The fluorescence intensity difference over the 30-minute period was used to calculate the respective reaction rate for each well.
Potency is the fitted concentration of half-maximal effect.

SMILES | largest response in the series, negative = inhibition | Potency
Oc1cc(O)c2c(c1)OC(c1ccc(O)c(O)c1)C(O)C2 (stereo not given) | – | 44.7 µM (active)
Nc1nnnn1/N=C/c1cccc(Br)c1 | 2.63% | –
O=C(Cn1nnc(-c2ccccc2)n1)N/N=C/c1ccc(-c2ccc(Cl)cc2)o1 | 25.9% | –
COC(=O)[C@@]1(Cc2ccccc2)[C@H]2c3cc(C(=O)N4CCCC4)n(Cc4ccc(C)o4)c3C[C@H]2CN1C(=O)c1ccccc1 | – | 56.2 µM (active)
CCOC(=O)C1(Cc2cccc(OC)c2)CCN(C(C)CC(C)(C)O)CC1 (stereo not given) | – | 35.5 µM (active)
CCCn1c(CCNc2nc(-c3ccc(OC)cc3)cs2)nc2ccccc21 | -0.532% | –
O=C(CN1CCN(c2ccc(O)cc2)CC1)Nc1ccc(-c2ccccc2)cc1 | – | 44.7 µM (active)
Cc1cc(C)n(-c2ccc3nncn3n2)n1 | 10.3% | –
CCCCN=C1N/C(=C\c2ccco2)C(=O)N1c1ccccc1 | – | 56.2 µM (active)
COc1cccc(C(=O)NNS(=O)(=O)c2ccc(F)cc2)c1 | -4.08% | –
Cc1ccc(SCC(CC(C)C)N2CCN(CCc3ccccc3)CCC2=O)cc1 (stereo not given) | -29.9% | –
O=C(Cc1c(Cl)cccc1Cl)NC1CC1 | 11.4% | –
CC(=O)N(C1=C(Cl)C(=O)c2ccccc2C1=O)c1ccc(C(=O)O)cc1 | – | 1 µM (active)
CCCCCCC(O)(CCN1CCCCC1)c1ccccc1 (stereo not given) | 9.61% | –
Cc1csc(NC(=O)Nc2ccccc2[N+](=O)[O-])n1 | -6.55% | –
Cc1nc2nc(SCC(=O)NCc3ccco3)nn2c(C)c1Cc1ccccc1 | – | 50.1 µM (active)
Cc1nc2ccccc2c(=O)n1Cc1ccc([N+](=O)[O-])cc1 | -0.474% | –
COC(=O)C(CC(=O)Nc1cc(C)ccc1C)Nc1ccccc1OC (stereo not given) | 28.6% | –
NNC(=O)c1oc2nc(-c3ccccc3)cc(-c3ccco3)c2c1N | -13.3% | –
COc1cccc(/C(C)=N/Nc2ncc(Cl)cc2Cl)c1 | – | 56.2 µM (active)
COc1ccc2[nH]c(=O)c(CNc3ccc(C)c(C)c3)cc2c1 | – | 50.1 µM (active)
Cc1n[nH]c(=O)nc1N/N=C/c1cccs1 | 4.06% | –
Cc1ccccc1NC(=O)c1cc(S(=O)(=O)Nc2cccc(C(=O)O)c2)ccc1Cl | 17.9% | –
CN(C)c1nc(=Nc2cccc(Cl)c2)ss1 | – | 10 µM (active)

SMILES | largest response in the series, negative = inhibition | Potency
COc1cc(C(C(=O)NC2CCCC2)N(C(=O)c2ccco2)c2ccccc2C(C)=O)cc(OC)c1OC (stereo not given) | 9.66% | –
CS(=O)(=O)c1ccccc1C(=O)Nc1ccc2sccc2c1 | 8.96% | –
CCOC(=O)C1=C(C(=O)OCC)C(C(=O)OCC)N(S(=O)(=O)C(F)(F)F)c2ccccc21 (stereo not given) | 6.6% | –
CC(NCCc1ccc(S(N)(=O)=O)cc1)C(=O)NCc1ccccc1 (stereo not given) | 4.54% | –
O=C(COc1ccccc1)Nc1ccc(C(=O)N2CCCC2)cc1 | 22.7% | –
Cc1ccc(CS(=O)(=O)c2ncc(Cl)c(C(=O)Nc3nnc(C)s3)n2)cc1 | -13.2% | –
CC(C)OC(=O)c1c(NC(=O)c2ccco2)sc2c1CCCC2 | 10.9% | –
CCOc1ccc(N/C=C/C(=O)c2cc(OC)c(OC)c(OC)c2)cc1 | -7.21% | –
CC(=O)Nc1ccc(NC(=O)COc2ccc(-c3ccccc3)cc2)cc1 | 13.3% | –
CN(C(=O)CCN1C(=O)/C(=C/c2ccccc2F)SC1=S)C1CCS(=O)(=O)C1 (stereo not given) | 1.57% | –
CSc1ccccc1OCc1cc(C(=O)N(C)CCc2c(C)n[nH]c2C)no1 | 0.222% | –
Cc1c(C(=O)N2CCCC2)c(S(=O)(=O)NCC(C)c2ccccc2)c(C)n1C (stereo not given) | -2.67% | –
COc1ccccc1OCCNCC(O)COc1cccc2[nH]c3ccccc3c12 (stereo not given) | -10.5% and 8.7% and -18.4% | 50.1 µM (active)
O=C(CCCN1C(=O)/C(=C\c2ccccc2)SC1=S)Nc1ccccc1O | 17.9% | –
CSc1ccccc1N1CCN(CCCCCC(=O)NC2CCCc3ccccc32)CC1 (stereo not given) | -7.93% | –
COc1ccccc1C(=O)Nn1cnnc1 | 6.61% | –
COc1cc(C(=O)NC(=S)NCc2ccco2)cc(OC)c1OC | – | 44.7 µM (active)
COc1ccccc1OCC(O)CN1CCOCC1 (stereo not given) | 15.2% | –
CCCCCn1c(SCCC(C)C)nc2c1c(=O)[nH]c(=O)n2C | – | 28.2 µM (active)
COC1=C(N2CCOCC2)C(=O)c2ccccc2C1=O | -22.9% | –
COc1cccc(C(=O)NC(=O)Nc2nc(C)cc(C(F)(F)F)n2)c1 | 14.9% | –
Cc1ccccc1-c1nnc(SCC(=O)NCc2ccc3c(c2)OCO3)n1C | 4.47% | –
O=C(N/C(=C\c1ccc(O)cc1)C(=O)N1CCCCC1)c1ccccc1 | 11.6% | –
CCn1c(C)c(C)c2cc(C(=O)N3CCN(c4cccc(C)c4C)CC3)ccc21 | -24.3% | –

SMILES | largest response in the series, negative = inhibition | Potency
CCCCC(CC)CNC(=O)C(=O)C1C(=O)Nc2ccccc21 (stereo not given) | 22% | –
O=C(NN1C(=O)C2C(C1=O)C1C=CC2C12CC2)c1ccccc1Cl (stereo not given) | 12.4% | –
O=[N+]([O-])c1c(NCCO)cc(Sc2nc3ccccc3s2)c2nonc12 | – | 6.31 µM (active)
O=C(Cc1ccc(Cl)cc1)NC1CCS(=O)(=O)C1 (stereo not given) | 11.6% | –
O=C(CSc1ccc(-c2ccco2)nn1)Nc1cccc(F)c1 | – | 15.8 µM (active)
COCCNC(=S)N(CCc1c(C)[nH]c2ccc(C)cc12)Cc1cccnc1 | 5.81% | –
CN1CCN(Cc2c(C(=O)N3CCc4ccccc4C3)nc3ccc(Cl)cn23)CC1 | -5.24% | –
CC(=O)N1CCN(CC(=O)Nc2ccc(C)c(F)c2)CC1 | -24.9% | –
Cc1ccc2nc(Nc3ncc4c(n3)CC(C)(C)CC4=O)nc(C)c2c1 | 4.59% | –
CCc1c(C)c2ccc(OC3CCCCC3=O)cc2oc1=O (stereo not given) | -0.0226% | –
COc1ccc2[nH]c3c(C)c4cc[n+](C)cc4c(C)c3c2c1 | -11.7% | –
Cc1ccc(C)c(S(=O)(=O)Nc2cc(C)on2)c1 | 10.8% | –
Cc1cnc(C(=O)OCc2c(C)cc(C(C)(C)C)cc2C)cn1 | -9.1% | –
CCc1ccc(CN(C)C(=O)C2CCC(=O)N(Cc3cccc(OC)c3)C2)nc1 (stereo not given) | 14.7% | –
O=C(Nc1ccccc1N1CCOCC1)c1ccc(OCc2cscn2)cc1 | -1.59% | –
CCCCC[C@H](O)/C=C/[C@@H]1[C@@H](CC(=O)CCC(=O)O)[C@@H](O)C[C@H]1O | -8.37% | –
COCCOC(=O)C1=C(C)NC(=O)NC1c1cc2c(cc1Br)OCO2 (stereo not given) | 10.6% | –
CC1(C)C(C=C(Cl)Cl)C1C(=O)NC(O)C(=O)c1ccccc1 (stereo not given) | 3.88% | –
CCOc1ccccc1N1CCN(C(=S)Nc2ccc(S(N)(=O)=O)cc2)CC1 | -3.97% | –
OC(CNCC1CCCO1)Cn1c2ccc(Br)cc2c2cc(Br)ccc21 (stereo not given) | – | 22.4 µM (active)
Cc1ccc(C(=O)NNC(=O)c2cc3cc4ccccc4nc3s2)cc1 | -2.23% | –
S=c1[nH]nc(-c2ccco2)n1/N=C/c1ccccc1 | -17.1% | –
Cc1cccc(COc2ccccc2/C=N/Nc2ccc([N+](=O)[O-])cc2)c1 | 24.5% | –
COCCCNC(=O)[C@H]1N2C(=O)c3ccccc3C2SC1(C)C (stereo not given in full) | – | 56.2 µM (active)

SMILES | largest response in the series, negative = inhibition | Potency
CCCC(=O)N1CCC(CCC(=O)NC2CC2)CC1 | 11.2% | –
O=C(O)CCCC(=O)N1N=C(c2ccco2)CC1c1ccco1 (stereo not given) | 5.11% | –
Cc1ccc(NC(=O)c2csc3c2CCCC3)cc1 | -32.4% | –
CN1CCN(CCCCOc2ccccc2-c2ccccc2)CC1 | – | 56.2 µM (active)
O=S(=O)(NC1CC1)c1ccc(F)c(F)c1 | 16.5% | –
COc1cccc(-c2coc3cc4oc(=O)c(CC(=O)O)c(C)c4cc23)c1 | 3.72% | –
CCc1ccccc1N(CC(=O)NCC1CCCO1)C(=O)CCC(=O)Nc1nccs1 (stereo not given) | 11.3% | –
CCc1ccc2c(c1)C(c1ccc([N+](=O)[O-])cc1)=NNC(c1ccccc1)=N2 | -18% | –
CCCn1cc(S(=O)(=O)c2ccc(C)cc2)c(=O)c2cc(OCC)ccc21 | 0.066% | –
S=c1[nH]nc(-c2ccco2)n1/N=C/c1ccc(Br)s1 | -25.9% | –
Cc1ccccc1N1CC(C(=O)Nc2nnc(SCCC3OCCO3)s2)CC1=O (stereo not given) | -15.5% | –
CN(C)CCCNC(=O)c1cc(C(=O)Cc2ccc(Cl)cc2)c[nH]1 | 3.87% | –
COc1ccc2[nH]c(=O)c(CN(Cc3nnnn3CCc3ccccc3)CC3CCCO3)cc2c1 (stereo not given) | 0.899% | –
COc1cccc(OCC(=O)NNC(=O)c2cnccn2)c1 | -17.6% | –
COc1ccc(C(CCN2CCOCC2)c2c(OC)cc(OC)c3c2OC(=O)CC3c2ccc(OC)cc2)cc1 (stereo not given) | -11.3% | –
COC(=O)C1=C(C)N=C2SC(C)C(=O)N2C1/C=C/c1ccccc1 (stereo not given) | 18.9% | –
Cc1cc(-c2n[nH]c(=S)n2/N=C/c2ccco2)n[nH]1 | – | 79.4 µM (active)
O=S(=O)(c1ccccc1)c1nc(-c2ccccc2)oc1NCCCN1CCOCC1 | 11.1% | –
CCCn1c(C2CCCN2c2nc(-c3ccc(C)cc3)cs2)nc2cc(Cl)c(N3CCCCC3)cc21 (stereo not given) | -23.2% | –
CCOc1ccc(N/C(N)=N/c2nc(C)c(C)c(=O)[nH]2)cc1 | 12.8% | –
CCCNC(=O)CCc1c(C)nc2c(c(C)nn2-c2ccc(C)cc2)c1C | 20.1% | –
N#Cc1ccsc1NC(=O)CN1CCCCC1 | – | 89.1 µM (active)
